Hits are enriched below; roughly 13% of the tested compounds scored in any of these assays.
Pf growth 48h: P. falciparum growth inhibition at 48 hours (one generation) | 5.9% of 310,000 active | Potency, µM (series often up to 28.7 µM), for inactives: at the highest dose activity change, negative = inhibition, most hits filed as inhibitors | P. falciparum luciferase growth in erythrocytes, 48 h; further: potency means the concentration at half of the fitted maximal effect
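Parasite viability was followed by luminescence of a genomically integrated firefly luciferase. Cultures held 0.1% parasitemia at 2% hematocrit (final), incubated under 5% CO2 at 37 C.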
HCMV inh: blocks human cytomegalovirus replication; 4.5% of 410,000 active; AID 1259415; HFF cells, HCMV-luciferase reporter, 72 h; active compounds read low; activity change, negative = inhibition, % at 57.5 µM; in the data active means activity change below about -60%; inconclusive means no clear call, values can overlap the other calls; inactive means above about -39%
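Cell-based, HFFs, 1000 cells/well, 16 h 37C; cpds in DMSO + HCMV-luc, MOI 1 PFU/cell; 72 h 37C; OneGlo luminescence after 5 min RT; norm. to buffer vs Salinomycin 10uM.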
HCV inhibitor: HCV inhibition. Huh7.5.1 HCVcc-Cre infection, luciferase reporter, 44 h. AID 651820. Potency, µM (doses to about 41.8 µM), without a hit: at the highest dose activity change, negative = inhibition, hits mostly inhibitors. 3.4% of 340,000 active; further: potency means the concentration at half of the fitted maximal effect
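Whole-lifecycle infectious HCVcc-Cre system; cells 1,000/well, compound then virus (~0.5 moi) added 4 h after plating, 44 h culture. Luciferase read 15 sec following 15 min substrate incubation, room temp.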
Pf growth 96h: inhibits malaria parasite growth, 96 h; P. falciparum luciferase reporter growth, 96 h; Potency, µM (highest dose often 28.7 µM), for inactives: top-dose activity change, negative = inhibition, usual class: inhibitors; 6.9% of 320,000 active; further: potency means the concentration at half of the fitted maximal effect
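Delayed-death screen, second-generation endpoint: infected erythrocytes, 2% hematocrit, 0.05% parasitemia final; 96 hours at 37 C, 5% CO2; luciferase detection reagent; luminescence decrease equals reduced growth.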
Starred values were filed as active, the others as inactive. Unless noted, the call rests on the fitted dose curve; in most records, active means well fitted inhibition curve with a large enough effect; inconclusive means small, poorly fitted or top-dose-only effect, or another doubt; inactive means no such curve, though single readings can be large or run the other way. On the % scale 0 is the no-effect control and ±100 the full control effect.

What do the screens show for `COc1cc(NC(=O)c2ccc(F)cc2)c(OC)cc1Cl`?
Pf growth 48h: 28%; HCMV inh: 115; HCV inhibitor: inconclusive; Pf growth 96h: -7%

Results for COc1cnc(-c2ccccn2)nc1Oc1cccc(C(F)(F)F)c1 ?
Pf growth 48h: 2.3µM*; HCMV inh: -99*; Pf growth 96h: 1.7µM*

Results for C[C@@H]1CN([C@@H](C)CO)C(=O)CCCn2cc(nn2)CO[C@H]1CN(C)C(=O)Nc1ccc2c(c1)OCO2 ?
HCMV inh: -11

What do the screens show for `COc1ccc(C(=O)COC(=O)CCc2ccccc2)cc1`?
Pf growth 48h: -12%; HCMV inh: -37; HCV inhibitor: 9%; Pf growth 96h: 14%

Results for CCOc1ccccc1NC(=S)NCCc1ccc(F)cc1 ?
Pf growth 48h: inconclusive; HCMV inh: -65*; HCV inhibitor: inconclusive; Pf growth 96h: 59%

Results for Cc1ccc2oc(-c3ccc(NC(=O)CCC(=O)O)cc3)nc2c1 ?
HCMV inh: 64

Results for COc1cc(C(=O)NCCSc2c(C)[nH]c3ccccc23)cc(OC)c1OC ?
HCMV inh: 8

Results for CCN(CC)C(=O)CSc1nnc2nnc3cc(C)ccc3n12 ?
Pf growth 48h: inconclusive; HCMV inh: -67*; HCV inhibitor: 4%; Pf growth 96h: -23%

How did CC(C)c1ccc(/C=C2\C(=O)N(CCN3CCOCC3)C(=S)N2C)cc1 do in these assays?
Pf growth 48h: -7%; HCMV inh: -66*; HCV inhibitor: 10µM*; Pf growth 96h: -1%

What do the screens show for `O=C(C[n+]1cc(-c2ccc(Cl)c(Cl)c2)n2c1CCC2)OCc1ccccc1`?
Pf growth 48h: 0%; HCMV inh: 4; HCV inhibitor: 5%; Pf growth 96h: 11%

What do the screens show for `CCOC(=O)c1c(C)c(-c2ccccc2)n(CC(=O)NC2CCCCCC2)c1C`?
HCMV inh: -4

What do the screens show for `CCN(CC)CCn1c(SCC(=O)Nc2cccc(OC)c2)nc2c(sc3ccccc32)c1=O`?
Pf growth 48h: inconclusive; HCMV inh: -37; HCV inhibitor: 1.8µM*; Pf growth 96h: inconclusive

What do the screens show for `Cc1ccc(/C=C/C(=O)N2CCC(c3nc4ccccc4o3)CC2)cc1`?
HCMV inh: 26

How did CC(C)(C(=O)NCc1ccco1)n1cc(NC(=O)c2cncc(Br)c2)cn1 do in these assays?
HCMV inh: 5

How did COc1ccc(CCN(C)C(=S)Nc2cccc(C)c2)cc1OC do in these assays?
Pf growth 48h: 1.7µM*; HCMV inh: 12; HCV inhibitor: -2%; Pf growth 96h: inconclusive

How did Cc1ccc(NC(=O)c2cc(-c3ccccc3O)n[nH]2)cc1Cl do in these assays?
Pf growth 48h: inconclusive; HCMV inh: -16; HCV inhibitor: 11%; Pf growth 96h: inconclusive

How did COc1ccc(NC(=O)N(CCCN(C)C)Cc2cc3cc(OC)ccc3[nH]c2=O)cc1 do in these assays?
Pf growth 48h: inconclusive; HCMV inh: -18; HCV inhibitor: inconclusive; Pf growth 96h: 22%

How did CCOC(=O)c1c(NC(C)=O)sc2c1CCC(C=NCCCN(CC)CC)=C2Sc1ccccc1 do in these assays?
HCV inhibitor: 7.9µM*

How did O=C1CCCc2sc3c(c2N1)CCCCC3 do in these assays?
Pf growth 48h: 16%; HCMV inh: 73; HCV inhibitor: 15%; Pf growth 96h: -1%

How did S=C(Nc1ccc(Cl)c(Cl)c1)NC1CCN(Cc2ccccc2)CC1 do in these assays?
Pf growth 48h: 4.1µM*; HCMV inh: -78*; HCV inhibitor: 14µM*; Pf growth 96h: inconclusive

Results for CCNc1nc(NCC)n2c(SCC(=O)Nc3ccc(Br)cc3F)nnc2n1 ?
Pf growth 48h: 12µM*; HCMV inh: -18; HCV inhibitor: inconclusive; Pf growth 96h: inconclusive

What do the screens show for `COc1ccc(-c2nc3c(c4nnc(SC(C)C(=O)Nc5ccccc5)n24)COC(C)(C)C3)cc1` (centres undefined)?
Pf growth 48h: inconclusive; HCMV inh: 18; HCV inhibitor: 6%; Pf growth 96h: inconclusive

How did CCOC(=O)N1CCN(C(=O)c2cn(CC(C)C)c(=O)c3c2c2ccccc2n3C)CC1 do in these assays?
Pf growth 48h: 10µM*; HCMV inh: 40; HCV inhibitor: 6%; Pf growth 96h: 34%

How did Cn1c(N)c(C(=O)COC(=O)Cc2ccc(Br)cc2)c(=O)n(C)c1=O do in these assays?
HCMV inh: 19; HCV inhibitor: -6%

What do the screens show for `Cc1ccc(NC(=O)c2ccccc2SCC(=O)N2CCCC2)cc1S(=O)(=O)N(C)C`?
Pf growth 48h: inconclusive; HCMV inh: 7; HCV inhibitor: -7%; Pf growth 96h: 6.6µM*

Results for O=C(c1ccco1)N1CCN(Cc2cc(=O)c(OCc3ccccc3Cl)co2)CC1 ?
Pf growth 48h: inconclusive; HCMV inh: 4; HCV inhibitor: 1%; Pf growth 96h: inconclusive
